# KB-3-1 cytotox: KB-3-1 parental cell cytotoxicity | AID 1347075 | Potency, µM (top dose mostly 46.1 µM), most hits filed as cytotoxic | KB-3-1 viability, CellTiter-Glo ATP luminescence, 72 h | 400,000 tested, 1.4% active; also: nearly all actives have a fitted effect of over 60% in size
#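 Here the drug-naive KB-3-1 line serves as comparator for MDR sub-line selectivity; cells received compound titrations, 72 h at 37 °C, then CellTiter-Glo readout.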
# DT40 TDP1 no CPT: qHTS for Inhibitors of human tyrosyl-DNA phosphodiesterase 1 (TDP1): qHTS in cells in absence of CPT; 420,000 tested, 15% active; DT40 Tdp1-/- hTDP1 cells, no CPT, ATP luminescence, 48 h; Potency, µM (top dose mostly 46.2 µM), without a hit: at the highest dose activity change, negative = growth inhibition, usual class: inhibitors; also: nearly all actives have a fitted effect of over 55% in size
#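 Seeded 400 DT40-hTDP1 cells/well (vehicle DMSO, no 20 nM CPT); pinned compounds; ≥48 hr at 37 °C; CellTiter-Glo luminescence as viability measure.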
# KB-V1 cytotox: kills drug-selected multidrug resistant KB-V1 cells. 400,000 tested, 3.4% active. KB-V1 MDR cells viability, CellTiter-Glo, 72 h. Potency, µM (top dose mostly 46.1 µM), most hits filed as cytotoxic; also: nearly all actives have a fitted effect of over 60% in size
#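 Cytotoxicity via CellTiter-Glo luminescence after 72 h compound exposure at 37 degrees C. Cells: drug-selected KB-V1 line, DMEM phenol-red free plus 10% FBS. Compounds tested at multiple concentrations; normalized data fitted to concentration-effect curves.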
# HT1080NT lethal: kills 2HG-producing HT-1080-NT fibrosarcoma cells; HT-1080-NT fibrosarcoma viability, CellTiter-Glo ATP luminescence, 48 h; Potency, µM (highest dose often 46.1 µM), without a hit: at the highest dose activity, negative = less viability, usual class: cytotoxic; 360,000 tested, 1.6% active; AID 686970;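 also: NT is the 2HG producing partner of a matched IDH1 knockdown line; 0% = DMSO-treated cells and -100% = media-only wells without cells; nearly all actives have a fitted effect of over 55% in size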
#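 HT-1080-NT; 750 cells/well; 5% FBS RPMI; 48 h compound, 37 degrees C; CellTiter-Glo luminescence; curve fitting and curve-class assignment.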
# HT1080 IDH1KD tx: kills HT-1080 cells with IDH1 knockdown; HT-1080 IDH1 knockdown viability, ATP luminescence, 48 h; Potency, µM (series often up to 46.1 µM), for the others: at the top dose activity, negative = toxicity, actives largely listed as cytotoxic; 360,000 tested, 2% active;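 also: 0% = DMSO wells and -100% = cell-free medium wells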
#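 Luminescent ATP read-out (CellTiter-Glo, 10 min at room temperature) after 48 h compound exposure at 37 °C gave viability of IDH1-knockdown HT-1080 cells. Activity was normalised to DMSO and cell-free wells, then fitted as concentration-response curves.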
# TDP1 cell CPT: growth inhibition of DT40 Tdp1-/-;hTDP1 cells with camptothecin (screen for TDP1 inhibitors); chicken DT40 Tdp1-/-;hTDP1 cells + 20 nM CPT, ATP luminescence, 48 h; Potency, µM (highest dose often 46.2 µM), for inactives: top-dose activity change, negative = growth inhibition, usual class: inhibitors; 420,000 tested, 12% active; AID 686979; also: nearly all actives have a fitted effect of over 55% in size
#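 Cell growth measured by CellTiter-Glo luminescence after a minimum 48 h, 37 C compound exposure with 20 nM CPT in Tdp1-knockout DT40 cells stably expressing hTDP1, seeded 400/well; qHTS titration format.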
# * hit, by the source's call; i = inactive; ? = inconclusive; nt = no result shown; [ ] = another dose, or the depositor's remark. Hits are enriched below; roughly 19% of the tested compounds scored in any of these assays. Calls follow the shape of the dose curve; as a rule, active = well fitted curve in the direction sought with a large enough effect; inconclusive = small, poorly fitted or top-dose-only effect, or another doubt; inactive = no such curve, though single readings can be large; an effect the other way counts as inactive or inconclusive. Unless noted, % is scaled to controls: 0 for no effect and ±100 for the full control effect; potency is read from the fitted curve at half-maximal effect.
SMILES,KB-3-1 cytotox,DT40 TDP1 no CPT,KB-V1 cytotox,HT1080NT lethal,HT1080 IDH1KD tx,TDP1 cell CPT
CCOC(=O)N1CCN(C(=O)CSc2nnc(-c3cc(OC)ccc3OC)o2)CC1,i,21µM*,i,4%,7%,15µM*
NC(Cc1ccccc1)c1csc(Nc2ccc(C(=O)NCCO)cc2)n1 (stereo not given),i,?,i,24%,21%,?
O=C(CSc1ncn[nH]1)N1N=C2/C(=C/c3ccccc3)CCCC2C1c1ccccc1 (stereo not given),i,?,?,?,?,?
COc1ccc(NC(=O)C2CCC(N3C(=O)C4CCCCC4C3=O)CC2)cc1 (stereo not given),i,-28%,?,-1%,-10%,10%
COc1cc(CN(C2CC2)S(=O)(=O)c2ccccc2Br)cc(OC)c1,?,13µM*,i,-2%,-1%,?
Cc1c(CC(=O)NCCc2ccccc2)c(=O)oc2c(C)c3occ(C(C)(C)C)c3cc12,nt,18µM*,nt,nt,nt,16µM*
C[C@@H]1C[C@H]2C3C[C@H](F)C4=CC(=O)C=CC4(C)[C@@]3(F)[C@@H](O)CC2(C)[C@@]1(O)C(=O)COC(=O)C(C)(C)C (stereo not given in full),nt,?,nt,nt,nt,14%
Cc1ccc(C(=O)NC2c3ccccc3-c3ccccc32)cc1,6.5µM*,3.7µM*,5.2µM*,?,2.6µM*,2.9µM*
CCc1cccc(CC)c1N(COC)C(=O)Cn1nnc2ccccc21,i,?,i,-5%,-4%,-24%
CCCN(CC(=O)Nc1ccc(F)c(F)c1F)C(=O)Cc1ccc(OC)c(S(=O)(=O)N2CCOCC2)c1,i,?,i,-3%,0%,2%
CCOc1ccc(C(=O)C(CN2CCOCC2)c2ccccc2)cc1 (stereo not given),?,3.3µM*,?,-9%,9.2µM*,3.3µM*
CCN(CC(=O)Nc1cccc(S(=O)(=O)N(C)c2ccccc2)c1)Cc1ccccc1,i,?,?,-2%,0%,18µM*
O=C1CN2C(=Nc3ccc(Br)cc3C2c2ccccc2)CCN1 (stereo not given),i,-22%,i,-5%,0%,-7%
Cc1ccc2[nH]c3c(c2c1)CCCC3=O,1.8µM*,5%,1.8µM*,-7%,-6%,-5%
COc1cc(C(=O)NCCCCc2ccccc2)cc(OC)c1OC,i,5.8µM*,i,0%,0%,?
CN(C)C(CNc1ncnc2sc3c(c12)CCCC3)c1ccco1 (stereo not given),i,23µM*,?,-9%,-5%,?
O=S(=O)(c1ccccc1)N1CCC(O)(CSc2ccccc2)CC1,i,-18%,i,23µM*,-24%,-5%
CN(CCCNC(=O)CSc1cc(=O)n(C)c2ccc(Cl)cc12)Cc1ccccc1,i,?,i,?,?,?
O=C(Nc1cccc(C(F)(F)F)c1)c1cccnc1NCCO,i,5%,i,2%,2%,-7%
CC(C)Nc1ccc(C(CC(N)=O)NC(=O)Cc2ccc(Br)cc2)cc1[N+](=O)[O-] (stereo not given),i,21µM*,i,-8%,-20%,13µM*
O=C(c1ccccc1)N1CCN(CC(O)COc2ccc(Br)cc2)CC1 (stereo not given),i,?,?,-1%,?,?
Cc1nn(C)c2c1c(C(F)(F)F)cc(=O)n2CC(=O)NCCC(C)C,i,-24%,i,nt,nt,?
CC(C)CC(=O)Nc1nc2ccc(S(=O)(=O)N3CCOCC3)cc2s1,?,21µM*,?,9.2µM*,18µM*,13µM*
Cc1cc(NC(=O)c2ccc([N+](=O)[O-])cc2Cl)no1,i,8%,i,-2%,-1%,-21%
CCC(=O)N1CCN(c2ccc(NC(=O)c3cc4ccccc4o3)cc2)CC1,?,18µM*,?,0%,5%,?
SMILES,KB-3-1 cytotox,DT40 TDP1 no CPT,KB-V1 cytotox,HT1080NT lethal,HT1080 IDH1KD tx,TDP1 cell CPT
CN(c1ccccc1)S(=O)(=O)c1ccc(NC(=O)c2cc(=O)c3ccccc3o2)cc1,i,16µM*,i,nt,nt,13µM*
Cn1nnnc1NN=Cc1ccccc1,i,11%,18µM*,14%,2%,2%
CCOc1cc(/C=N/NC(=O)C(=O)NC)cc(Br)c1O,i,-3%,i,-3%,-13%,1%
CCCNC(=O)C1(C)CCN1C(=O)c1cc(C)n(C)n1 (stereo not given),i,6%,i,15%,19%,3%
CCN(CC)C[C@@H]1CCCCN1CC(=O)N1c2ccccc2C(=O)Nc2cccnc21,nt,-1%,nt,nt,nt,2%
COC(=O)C1=C(C)NC(C)=C(C(=O)OCCN2CCN(C(c3ccccc3)c3ccccc3)CC2)C1c1cccc([N+](=O)[O-])c1 (stereo not given),nt,4.7µM*,nt,nt,nt,6.7µM*
CCOC(=O)c1c(CSc2ccsc2)n(C)c2cc(Br)c(O)c(CN(C)C)c12,i,23µM*,i,-7%,-18%,18µM*
CC(C)(C)c1ccc(OCC(=O)Nc2ccc(C(=O)Nc3ccccc3C(=O)O)cc2)cc1,i,-8%,?,-8%,0%,-14%
CCOC(=O)CSc1nc(-c2ccc(C)cc2C)cc(-c2ccccc2)c1C#N,nt,2%,nt,nt,nt,4%
O=S1(=O)c2c(Oc3cccc4ccccc34)cccc2OC(COCc2ccccc2)CN1C1CCCC1 (stereo not given),i,6.5µM*,i,1%,2%,6.5µM*
CN1CCN(c2ccc([N+](=O)[O-])cc2C(=O)c2ccccc2)CC1,?,?,?,-3%,-13%,?
O=C(O)c1cccnc1Nc1ccc(Cl)cc1,7.3µM*,?,12µM*,-20%,-24%,?
Cn1cccc1/C=C1\SC(=O)N(c2ccccc2)C1=O,i,?,?,1%,9%,-13%
CCOc1ccc(CN2CCN(Cc3cnc(-c4ccccc4)s3)CC2CCO)cc1 (stereo not given),i,21µM*,?,-1%,-21%,?
Cc1ncc2c(n1)-c1cc(F)ccc1SC2,i,1%,i,13%,13%,-5%
CC(=O)Nc1cccc(-c2cc(N3CCN(CCO)CC3)n3nccc3n2)c1,i,-2%,i,2%,8%,-11%
O=C(CSC1=NNC(c2ccccn2)S1)Nc1ccc(C(F)(F)F)cc1 (stereo not given),?,3.7µM*,i,15µM*,4.1µM*,4.1µM*
CCOC(=O)c1c(CCl)nc2ccccc2c1-c1ccccc1,i,23µM*,i,-8%,-15%,13µM*
